This note sets out measurements from PubChem BioAssay.

Active and inactive are the calls of the source. Unless noted, how the calls were made is not given here.

A short description of assay [1]: compounds binding Alexa647 anti-His antibody – biochemical, small-molecule microarray, 635 nm fluorescence, artefact control for SMM control protein annotation, primary screen (AID 1128).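 Further: score merges feature fluorescence with signal-to-noise for each printed compound spot.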 The settings on record: higher = more signal.
The subject of assay [2] is Human papillomavirus type 1a E7 protein (residues 1-88). The experiment in a line: HPV1a E7 small-molecule binders, primary screen, biochemical, small-molecule microarray, residues 1-88, 635 nm (AID 1129). The conditions noted are these: small-molecule microarray binding, fluorescence 635 nm; higher = more signal.
The target of assay [3] is Focal adhesion kinase 1 (Homo sapiens) (UniProt Q05397). The experiment in a line: PTK2 protein binding on printed compound slides – biochemical, small-molecule microarray, 635/667 nm fluorescence, BSA, DTT, primary screen (AID 1130).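 Further: composite of spot emission at 667 nm and signal to noise over triplicate slides.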 The conditions noted are these: 635 nm fluorescence, higher = more signal.
Focal adhesion kinase 1 (Homo sapiens), sequence (Q05397 whole entry, looked up): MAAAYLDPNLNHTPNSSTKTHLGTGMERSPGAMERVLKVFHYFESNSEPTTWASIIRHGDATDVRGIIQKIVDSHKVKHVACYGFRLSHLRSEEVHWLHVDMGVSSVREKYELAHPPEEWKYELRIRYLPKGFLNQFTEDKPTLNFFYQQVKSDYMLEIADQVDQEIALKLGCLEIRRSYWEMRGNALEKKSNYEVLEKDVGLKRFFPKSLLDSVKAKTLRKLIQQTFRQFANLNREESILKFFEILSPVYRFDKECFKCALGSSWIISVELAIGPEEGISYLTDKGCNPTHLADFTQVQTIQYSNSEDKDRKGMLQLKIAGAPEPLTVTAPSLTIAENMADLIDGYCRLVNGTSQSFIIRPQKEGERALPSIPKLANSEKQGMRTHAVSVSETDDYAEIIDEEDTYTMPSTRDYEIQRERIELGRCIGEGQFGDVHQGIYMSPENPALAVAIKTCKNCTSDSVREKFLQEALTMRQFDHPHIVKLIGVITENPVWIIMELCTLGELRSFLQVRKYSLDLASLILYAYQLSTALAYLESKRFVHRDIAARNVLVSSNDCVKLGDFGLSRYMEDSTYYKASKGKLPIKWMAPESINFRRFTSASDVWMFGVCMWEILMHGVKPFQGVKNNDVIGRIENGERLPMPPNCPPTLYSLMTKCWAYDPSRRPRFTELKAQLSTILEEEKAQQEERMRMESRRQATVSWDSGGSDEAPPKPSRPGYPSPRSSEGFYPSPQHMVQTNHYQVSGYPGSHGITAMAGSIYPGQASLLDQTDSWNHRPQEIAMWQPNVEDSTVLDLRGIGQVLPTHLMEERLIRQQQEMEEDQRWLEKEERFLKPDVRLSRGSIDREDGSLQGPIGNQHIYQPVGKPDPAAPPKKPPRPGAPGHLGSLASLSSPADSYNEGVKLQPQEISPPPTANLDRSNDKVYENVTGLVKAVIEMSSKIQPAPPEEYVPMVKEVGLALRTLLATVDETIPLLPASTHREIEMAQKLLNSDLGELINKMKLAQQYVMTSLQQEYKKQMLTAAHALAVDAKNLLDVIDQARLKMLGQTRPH
Assay [4] concerns Fibrinogen (Alexa647-labelled). As to the kind of experiment: Alexa647-fibrinogen binding to printed small molecules – biochemical, small-molecule microarray, 635/667 nm fluorescence, artefact control for SMM control-protein annotation, profiling panel (AID 1131).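 Further: z-score merges 667 nm fluorescence with per-spot signal-to-noise over triplicate slides.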 The settings on record: fibrinogen-A647 binding fluorescence, higher = more signal.
The target of assay [5] is Follistatin (Homo sapiens) (UniProt P19883). As to the kind of experiment: FST protein binding to printed compounds – biochemical, small-molecule microarray, 635/667 nm fluorescence, primary screen (AID 1132). The settings on record: 635 nm fluorescence, higher = more signal.
Follistatin (Homo sapiens), sequence (P19883 whole entry, looked up): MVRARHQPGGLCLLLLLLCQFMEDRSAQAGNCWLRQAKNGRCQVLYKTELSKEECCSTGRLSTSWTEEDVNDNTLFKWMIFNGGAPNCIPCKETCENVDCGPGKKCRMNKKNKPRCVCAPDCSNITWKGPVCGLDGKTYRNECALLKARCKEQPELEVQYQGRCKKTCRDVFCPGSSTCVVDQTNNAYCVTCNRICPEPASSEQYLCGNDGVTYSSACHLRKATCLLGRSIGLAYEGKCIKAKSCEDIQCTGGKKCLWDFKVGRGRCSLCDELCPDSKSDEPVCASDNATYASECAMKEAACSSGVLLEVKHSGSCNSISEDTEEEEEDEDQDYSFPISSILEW
Assay [6] concerns the target Fibroblast growth factor 2 (Homo sapiens) (UniProt P09038). The experiment in a line: basic fibroblast growth factor binding to printed compounds – biochemical, small-molecule microarray, 635/667 nm fluorescence, primary screen (AID 1133). The settings on record: FGF2, fluorescence 635/667, higher = more signal.
Assay [7] in a line: JC-1 mitochondrial potential readout, lung cancer cells – cell-based, A549, JC-1 fluorescence, basal, 24 h, 100 nL, profiling panel (AID 1138).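 Further: A549 lung adenocarcinoma cells under basal conditions with no added stimulus; test concentration not given here.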 The conditions noted are these: higher = more signal.
Assay [8] deals with Lefty1. The experiment in a line: Lefty1 protein binding to printed compounds – biochemical, small-molecule microarray, 635/667 nm fluorescence, primary screen (AID 1139). The settings on record: fluorescence 635/667, higher = more signal.
For assay [9], the system named is wheat germ agglutinin (Triticum aestivum), Alexa647-labelled. The experiment in a line: Alexa647-WGA lectin binding to printed small molecules – biochemical, small-molecule microarray, 635/667 nm fluorescence, artefact control for SMM control-protein annotation, profiling panel (AID 1140).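 Further: score merges 667 nm feature emission with signal to noise over triplicate slides.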 The conditions noted are these: WGA-A647 binding, 635 nm fluorescence, higher = more signal.

In assay [10] the target is Luciferin 4-monooxygenase (Photinus pyralis) (UniProt P08659). As to the kind of experiment: inhibition of purified Photinus pyralis luciferase – biochemical, luminescence, purified enzyme, 2006 set, primary screen (AID 1141).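 Further: cell-free assay with purified firefly luciferase at 100 ng per well in PBS; test concentration not given here.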 The conditions noted are these: purified firefly luciferase, SteadyGlo luminescence, 30 min; higher = more signal, called active from +8 up or from −8 down.
Luciferin 4-monooxygenase (Photinus pyralis), sequence (P08659 whole entry, looked up): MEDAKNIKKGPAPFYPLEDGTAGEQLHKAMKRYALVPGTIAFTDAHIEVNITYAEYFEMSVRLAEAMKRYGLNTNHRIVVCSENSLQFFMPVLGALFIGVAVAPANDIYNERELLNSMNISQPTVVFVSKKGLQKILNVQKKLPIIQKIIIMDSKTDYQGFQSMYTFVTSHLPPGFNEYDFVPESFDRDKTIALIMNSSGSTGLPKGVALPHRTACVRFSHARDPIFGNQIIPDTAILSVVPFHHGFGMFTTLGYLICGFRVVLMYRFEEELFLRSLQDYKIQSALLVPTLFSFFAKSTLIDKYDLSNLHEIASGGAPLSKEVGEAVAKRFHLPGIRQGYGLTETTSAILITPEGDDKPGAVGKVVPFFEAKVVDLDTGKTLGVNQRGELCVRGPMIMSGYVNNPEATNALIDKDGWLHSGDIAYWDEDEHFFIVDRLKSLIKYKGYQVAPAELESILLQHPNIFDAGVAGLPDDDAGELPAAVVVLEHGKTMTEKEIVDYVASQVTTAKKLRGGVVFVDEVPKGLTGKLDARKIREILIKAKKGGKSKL

The test system of assay [11] is Wnt5a (protein binding on small-molecule microarray). As to the kind of experiment: small molecules binding Wnt5a protein – biophysical, small-molecule microarray, 635/667 nm fluorescence, primary screen (AID 1142).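 Further: fluorescence read at 667 nm with signal to noise per printed feature.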 The conditions noted are these: 635 nm fluorescence, higher = more signal.
A short description of assay [12]: ATP-based viability of Huh7 replicon cells – cell-based, CellTiter-Glo luminescence, basal, 48 h, cytotoxicity control for HCV replication inhibitor project, primary screen (AID 1143).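 Further: Huh7 hepatoma cells carrying a hepatitis C replication reporter with no stimulus; test concentration not given here.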 The settings on record: higher = more signal, called active from +8 up or from −8 down.
The nature of assay [13]: Pseudomonas biofilm growth suppression – PAO1 strain, BacTiter-Glo luminescence, LB-PBS, primary screen (AID 1144). The conditions noted are these: P. aeruginosa PAO1 biofilm, 12 h, higher = more signal.
Assay [14] in a line: basal CRE-LacZ reporter activity in PC12 – cell-based, unstimulated, primary screen (AID 1145). The conditions noted are these: no forskolin, luminescence, 4.5 h, higher = more signal, called active from +8 up or from −8 down.
Assay [15] can be described thus: forskolin-driven CRE-LacZ activity in PC12 – cell-based, CRE-LacZ reporter, forskolin-stimulated, primary screen (AID 1146).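 Further: PC12 cells with 6xCRE LacZ reporter stimulated by forskolin 10 µM; beta-galactosidase reporter signal reflecting CREB driven transcription.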 The settings on record: luminescence, 4.5 h, higher = more signal, called active from +8 up or from −8 down.
Assay [16] deals with Streptavidin (Streptomyces avidinii) (UniProt P22629). As to the kind of experiment: compounds binding control protein streptavidin – biophysical, small-molecule microarray, 635/667 nm fluorescence, artefact control for SMM compound annotation, primary screen (AID 1147).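 Further: signal reflects streptavidin binding to arrayed compounds as a control protein.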 The conditions noted are these: higher = more signal.
Streptavidin (Streptomyces avidinii), sequence (P22629 whole entry, looked up): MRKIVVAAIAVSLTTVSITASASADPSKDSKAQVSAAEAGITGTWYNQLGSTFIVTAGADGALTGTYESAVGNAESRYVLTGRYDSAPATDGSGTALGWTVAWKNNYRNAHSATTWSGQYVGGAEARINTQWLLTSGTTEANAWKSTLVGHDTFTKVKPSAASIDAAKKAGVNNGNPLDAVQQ
A short description of assay [17]: probe aInhba binding on compound microarray – biochemical, small-molecule microarray, 635/667 nm fluorescence, primary screen (AID 1148).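 Further: score merges 667nm spot fluorescence with signal-to-noise for antibody binding to printed compounds.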 The settings on record: higher = more signal.
The target of assay [18] is Torsin-1A (Homo sapiens) (UniProt O14656). As to the kind of experiment: TOR1A wild-type binding on microarray – cell lysate, small-molecule microarray, lysate, 635/667 nm, primary screen (AID 1149). The settings on record: COS7 hTOR1A-WT lysate, 635 nm fluorescence, higher = more signal.
Torsin-1A (Homo sapiens), sequence (O14656 whole entry, looked up): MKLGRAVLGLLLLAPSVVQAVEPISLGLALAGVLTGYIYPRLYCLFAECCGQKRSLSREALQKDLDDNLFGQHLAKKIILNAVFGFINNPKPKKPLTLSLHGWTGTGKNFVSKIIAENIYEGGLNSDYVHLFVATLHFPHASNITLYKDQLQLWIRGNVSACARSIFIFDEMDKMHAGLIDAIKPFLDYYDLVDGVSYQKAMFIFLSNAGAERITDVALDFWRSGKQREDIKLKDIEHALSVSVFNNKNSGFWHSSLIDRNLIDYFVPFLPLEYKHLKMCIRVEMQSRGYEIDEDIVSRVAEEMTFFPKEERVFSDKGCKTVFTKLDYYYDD
The target is the same in assay [19]. As to the kind of experiment: torsin A mutant lysate binding on microarrays – cell lysate, small-molecule microarray, COS7 lysate, 635/667 nm fluorescence, primary screen (AID 1150).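 Further: score pools 667 nm emission and signal to noise measuring lysate protein binding.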 The conditions noted are these: COS7 hTOR1A mutant lysate, 635 nm fluorescence, higher = more signal.
Assay [20] relates to Sonic hedgehog protein (Shh). As to the kind of experiment: Sonic hedgehog microarray binding compounds – biochemical, small-molecule microarray, 635/667 nm fluorescence, primary screen (AID 1151).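 Further: Shh protein binding to compounds spotted on small-molecule microarray slides; score combines spot fluorescence intensity with signal-to-noise across triplicate slides.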 The settings on record: 635 nm fluorescence, higher = more signal.

Fibroblast growth factor 2 (Homo sapiens), sequence (P09038 whole entry, looked up): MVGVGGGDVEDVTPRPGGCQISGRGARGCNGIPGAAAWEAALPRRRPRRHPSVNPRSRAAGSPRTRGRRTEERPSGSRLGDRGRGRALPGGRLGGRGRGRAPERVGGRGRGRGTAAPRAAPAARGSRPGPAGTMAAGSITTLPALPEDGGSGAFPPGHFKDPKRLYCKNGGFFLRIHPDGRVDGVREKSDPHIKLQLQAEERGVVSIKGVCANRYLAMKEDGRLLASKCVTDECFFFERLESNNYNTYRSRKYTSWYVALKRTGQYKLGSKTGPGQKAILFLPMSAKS

Turning to `Cc1ccc(F)cc1S(=O)(=O)N[C@@H]1CCN(Cc2ccc(OC(C)C)cc2)C1`, the composite z-score in [1] is 0.111; in [2] it was -1.37; in [3] it was -0.425; in assay [4], -0.907; in [5] it was -0.235; in assay [6], 0.47. Besides, the composite z-score in [8] was -0.177; in [9], -1.28; in [11] it was -0.0943; in assay [16], -0.293; in [17] it was -0.341; in assay [18], 0.277. For the same molecule, the figures for the composite z-score in [19] and in [20] were 0.719 and -0.0003, respectively. Besides, the z-score was 1.14 in [7]; 0.0358 (inactive) in assay [10]; -3.86 (inactive) in [12]; 0.816 (inactive) in [13]; 1.76 (inactive) in assay [14]; 0.524 (inactive) in assay [15].
With `COC(=O)[C@@]1(Cc2ccccc2)[C@H]2c3cc(C(=O)N4CCCC4)n(Cc4ccsc4Br)c3C[C@H]2CN1C(=O)c1ccccc1`, the composite z-score in [1] is 1.6; in [2], 1.23; in assay [3] it was 0.619; in [4] it was 0.789; in assay [5], 0.647; in assay [6], -0.282. Moreover, the composite z-score in assay [8] is -0.524; in assay [9], 1.25; in assay [11], 0.38; in assay [16] it was 1.21; in [17] it was 0.407; in [18], 0.147. The composite z-score in assay [19] was 0.894; in assay [20], -1.01. Moreover, the z-score in assay [7] is 1.88; in assay [10] it was 1.79 (inactive); in [12], -3.12 (inactive); in assay [13], 0.389 (inactive); in [14] it was 0.201 (inactive); in assay [15] it was -0.813 (inactive).
On to `NCCCCCNC(=O)[C@@H]1C[C@@H]2C(=O)N[C@@H](CCCCN)C(=O)N2[C@@H]1c1cccc(OCCO)c1`, for which the composite z-score in [1] is 2.33; in assay [2] it was -0.0045; in assay [3], -0.214; in [4], 0.101; in assay [5], 1.17; in assay [6] it was 1.25. For the same molecule, the composite z-score in assay [8] is 1.54; in [9] it was 0.715; in assay [11], 0.331; in [16], 0.302; in [17] it was -0.331; in [18] it was 0.247. Further, the composite z-score in assay [19] was -0.02; in assay [20], 1.55. For the same molecule, the z-score in [7] is 0.844; in assay [10], 1.03 (inactive); in assay [12], 0.21 (inactive); in [13], -0.85 (inactive); in assay [14], -0.541 (inactive); in assay [15], -0.304 (inactive).
Take `COCCOC(=O)N1C(=O)[C@@]2(c3cc(C#CC4(O)CCCCCC4)ccc31)[C@H](c1ccccc1OCCO)N1[C@H](c3ccccc3)[C@H](c3ccccc3)OC(=O)[C@H]1[C@@H]2C(N)=O`: the composite z-score in assay [1] is 1.47; in assay [2], 1.18; in [3], 0.639; in assay [4] it was 0.872; in [5] it was 1.41; in [6], 1.51. Besides, the composite z-score in [8] is 1.56; in [9], 1.02; in assay [11], 0.448; in assay [16], 0.421; in assay [17] it was -0.0494; in [18], 0.749. The composite z-score in [19] was 0.761; in assay [20], 1.97. Besides, the z-score in assay [7] was -1.68; in [10], -0.927 (inactive); in [12], -6.31 (inactive); in assay [13], 0.754 (inactive); in [14] it was 0.245 (inactive); in assay [15] it was 0.0169 (inactive).
